# Experimental data reported in PMC7862700, “An all-to-all approach to the identification of sequence-specific readers for epigenetic DNA modifications on cytosine”.
# Assays:
# Assay in all cases: DAPPL (digital affinity profiling via proximity ligation, sequencing); 10 mM Tris-HCl pH 7.5, 50 mM NaCl, 1 mM DTT, 4% glycerol, room temperature, 30 min; GST-TFs on glutathione beads, 16-mer random dsDNA library, 0.1% formaldehyde crosslink after washing; high values mean tight binding
# FLI1 = target: T1, FLI1 (Homo sapiens, UniProt Q01543 1-452); conditions: protein: recombinant; tags: N-terminal GST; dsDNA, one strand shown
# T1 sequence: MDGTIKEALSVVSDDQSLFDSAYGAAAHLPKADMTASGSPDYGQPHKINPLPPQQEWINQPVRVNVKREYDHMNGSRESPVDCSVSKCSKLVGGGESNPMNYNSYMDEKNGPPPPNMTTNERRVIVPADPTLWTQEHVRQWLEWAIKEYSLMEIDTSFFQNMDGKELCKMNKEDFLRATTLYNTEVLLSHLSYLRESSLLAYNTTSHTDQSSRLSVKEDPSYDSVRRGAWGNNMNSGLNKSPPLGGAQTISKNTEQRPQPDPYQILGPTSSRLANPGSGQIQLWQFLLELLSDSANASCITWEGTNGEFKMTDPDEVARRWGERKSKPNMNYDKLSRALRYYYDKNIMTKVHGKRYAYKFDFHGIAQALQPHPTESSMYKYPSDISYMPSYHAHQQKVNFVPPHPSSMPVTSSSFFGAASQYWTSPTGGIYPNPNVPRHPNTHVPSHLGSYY
# In short: (§1)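 A tag-only sample was pooled with DNA-barcoded human transcription factors that had been expressed in yeast as GST fusions and captured on glutathione beads. The pools were incubated for 30 min at room temperature with 200 nmole of a random double-stranded 16-mer DNA library in Tris/NaCl/DTT/glycerol buffer, then washed, crosslinked with 0.1% formaldehyde, proximity-ligated (BsaI/T4 ligase, 1 h, 37 °C), PCR-amplified and sequenced on an Illumina NextSeq500. Binding signal is each hexamer's read frequency for a factor divided by its frequency for the tag-only sample.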
# ELK1 = target: T2, ELK1 (Homo sapiens, UniProt P19419 1-428); conditions: protein: recombinant; tags: N-terminal GST; dsDNA, one strand shown
# T2 sequence: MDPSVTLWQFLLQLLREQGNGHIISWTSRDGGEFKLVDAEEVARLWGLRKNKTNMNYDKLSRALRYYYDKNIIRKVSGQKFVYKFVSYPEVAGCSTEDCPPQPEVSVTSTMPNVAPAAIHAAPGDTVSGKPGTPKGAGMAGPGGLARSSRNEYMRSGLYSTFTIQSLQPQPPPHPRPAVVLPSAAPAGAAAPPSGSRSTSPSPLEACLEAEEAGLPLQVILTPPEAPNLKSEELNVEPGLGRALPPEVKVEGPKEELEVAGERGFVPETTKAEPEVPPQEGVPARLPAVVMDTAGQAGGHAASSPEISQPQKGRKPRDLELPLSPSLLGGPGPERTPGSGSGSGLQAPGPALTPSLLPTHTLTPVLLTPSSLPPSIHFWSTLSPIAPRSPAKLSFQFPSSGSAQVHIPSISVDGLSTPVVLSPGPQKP
# In short: as §1
# GABPA = target: T3, GABPA (Homo sapiens, UniProt Q06546 1-454); conditions: protein: recombinant; tags: N-terminal GST; dsDNA, one strand shown
# T3 sequence: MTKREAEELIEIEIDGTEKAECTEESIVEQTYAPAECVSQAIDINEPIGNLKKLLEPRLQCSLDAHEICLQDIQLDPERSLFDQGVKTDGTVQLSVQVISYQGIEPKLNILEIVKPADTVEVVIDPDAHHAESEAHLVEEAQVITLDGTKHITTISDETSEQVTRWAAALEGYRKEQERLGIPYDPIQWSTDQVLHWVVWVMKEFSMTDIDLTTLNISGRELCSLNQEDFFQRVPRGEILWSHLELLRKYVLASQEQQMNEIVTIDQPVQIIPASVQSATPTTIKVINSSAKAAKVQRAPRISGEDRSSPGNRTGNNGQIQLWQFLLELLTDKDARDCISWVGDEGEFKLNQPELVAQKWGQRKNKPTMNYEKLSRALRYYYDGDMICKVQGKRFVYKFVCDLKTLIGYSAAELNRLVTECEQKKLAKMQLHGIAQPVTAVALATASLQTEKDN
# In short: as §1
# ERG = target: T4, ERG (Homo sapiens, UniProt P11308 1-479); conditions: protein: recombinant; tags: N-terminal GST; dsDNA, one strand shown
# T4 sequence: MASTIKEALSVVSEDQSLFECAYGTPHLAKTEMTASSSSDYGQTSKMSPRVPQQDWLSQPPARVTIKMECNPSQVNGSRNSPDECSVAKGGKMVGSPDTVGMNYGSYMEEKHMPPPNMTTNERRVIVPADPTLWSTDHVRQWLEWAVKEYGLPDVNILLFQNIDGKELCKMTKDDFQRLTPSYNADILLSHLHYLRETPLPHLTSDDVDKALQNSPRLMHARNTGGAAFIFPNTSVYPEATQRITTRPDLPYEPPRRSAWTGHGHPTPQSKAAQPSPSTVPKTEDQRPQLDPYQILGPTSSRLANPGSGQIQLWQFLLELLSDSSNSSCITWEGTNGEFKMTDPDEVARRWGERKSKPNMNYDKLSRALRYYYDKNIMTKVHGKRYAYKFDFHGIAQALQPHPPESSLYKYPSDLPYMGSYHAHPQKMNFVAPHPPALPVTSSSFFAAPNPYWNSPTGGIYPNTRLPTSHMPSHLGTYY
# In short: as §1
# ELF1 = ELF1 (Homo sapiens, UniProt P32519 1-619); conditions: protein: recombinant; tags: N-terminal GST; dsDNA, one strand shown
# In short: as §1
# EHF = target: T5, EHF (Homo sapiens, UniProt Q9NZC4 1-300); conditions: protein: recombinant; tags: N-terminal GST; dsDNA, one strand shown
# T5 sequence: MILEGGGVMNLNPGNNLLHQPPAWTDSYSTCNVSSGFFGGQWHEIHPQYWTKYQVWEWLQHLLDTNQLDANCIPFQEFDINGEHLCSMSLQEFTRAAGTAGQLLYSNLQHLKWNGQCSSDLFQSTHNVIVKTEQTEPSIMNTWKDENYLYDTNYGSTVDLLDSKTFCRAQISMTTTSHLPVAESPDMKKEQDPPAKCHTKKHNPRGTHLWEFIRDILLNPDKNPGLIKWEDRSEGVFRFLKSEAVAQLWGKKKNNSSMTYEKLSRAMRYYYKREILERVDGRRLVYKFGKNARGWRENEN
# In short: as §1
# SPI1 = SPI1 (Homo sapiens, UniProt P17947 1-270); conditions: protein: recombinant; tags: N-terminal GST; dsDNA, one strand shown
# In short: as §1
# SPIB = SPIB (Homo sapiens, UniProt Q01892 1-262); conditions: protein: recombinant; tags: N-terminal GST; dsDNA, one strand shown
# In short: as §1
# ELK3 = target: T6, ELK3 (Homo sapiens, UniProt P41970 1-407); conditions: protein: recombinant; tags: N-terminal GST; dsDNA, one strand shown
# T6 sequence: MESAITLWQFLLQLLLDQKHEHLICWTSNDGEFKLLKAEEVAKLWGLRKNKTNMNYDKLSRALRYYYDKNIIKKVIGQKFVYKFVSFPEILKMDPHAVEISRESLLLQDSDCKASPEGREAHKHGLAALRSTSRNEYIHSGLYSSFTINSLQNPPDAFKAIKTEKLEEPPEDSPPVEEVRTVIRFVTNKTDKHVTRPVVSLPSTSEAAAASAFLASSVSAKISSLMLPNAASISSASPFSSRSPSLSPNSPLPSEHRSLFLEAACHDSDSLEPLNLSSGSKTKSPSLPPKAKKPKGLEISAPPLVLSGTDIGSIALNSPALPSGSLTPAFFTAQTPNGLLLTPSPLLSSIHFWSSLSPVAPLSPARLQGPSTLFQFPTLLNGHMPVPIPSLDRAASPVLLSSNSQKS
# In short: as §1
# FEV = target: T7, FEV (Homo sapiens, UniProt Q99581 1-238); conditions: protein: recombinant; tags: N-terminal GST; dsDNA, one strand shown
# T7 sequence: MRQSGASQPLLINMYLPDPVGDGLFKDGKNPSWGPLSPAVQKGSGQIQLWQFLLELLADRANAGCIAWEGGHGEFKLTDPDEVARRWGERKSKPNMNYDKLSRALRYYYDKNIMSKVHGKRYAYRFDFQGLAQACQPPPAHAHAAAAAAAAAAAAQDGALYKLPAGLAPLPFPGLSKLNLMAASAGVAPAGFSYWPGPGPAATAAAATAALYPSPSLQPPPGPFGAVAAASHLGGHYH
# In short: as §1
# ETV5 = ETV5 (Homo sapiens, UniProt P41161 1-510); conditions: protein: recombinant; tags: N-terminal GST; dsDNA, one strand shown
# In short: as §1
# HSF1 = HSF1 (Homo sapiens, UniProt Q00613 1-529); conditions: protein: recombinant; tags: N-terminal GST; chain copies: 3; dsDNA, one strand shown
# In short: as §1
# SPIC = target: T8, SPIC (Homo sapiens, UniProt Q8N5J4 1-248); conditions: protein: recombinant; tags: N-terminal GST; dsDNA, one strand shown
# T8 sequence: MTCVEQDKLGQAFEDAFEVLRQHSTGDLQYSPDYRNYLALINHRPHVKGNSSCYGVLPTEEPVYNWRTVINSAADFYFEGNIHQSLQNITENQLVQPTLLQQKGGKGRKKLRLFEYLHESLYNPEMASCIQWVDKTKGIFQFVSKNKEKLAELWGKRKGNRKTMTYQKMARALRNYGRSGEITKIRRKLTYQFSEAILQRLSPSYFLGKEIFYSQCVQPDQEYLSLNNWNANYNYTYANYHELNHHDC
# In short: as §1
# ELF4 = ELF4 (Homo sapiens, UniProt Q99607 1-663); conditions: protein: recombinant; tags: N-terminal GST; dsDNA, one strand shown
# In short: as §1
# ELK4 = target: T9, ELK4 (Homo sapiens, UniProt P28324-2 1-405); conditions: protein: recombinant; tags: N-terminal GST; dsDNA, one strand shown
# T9 sequence: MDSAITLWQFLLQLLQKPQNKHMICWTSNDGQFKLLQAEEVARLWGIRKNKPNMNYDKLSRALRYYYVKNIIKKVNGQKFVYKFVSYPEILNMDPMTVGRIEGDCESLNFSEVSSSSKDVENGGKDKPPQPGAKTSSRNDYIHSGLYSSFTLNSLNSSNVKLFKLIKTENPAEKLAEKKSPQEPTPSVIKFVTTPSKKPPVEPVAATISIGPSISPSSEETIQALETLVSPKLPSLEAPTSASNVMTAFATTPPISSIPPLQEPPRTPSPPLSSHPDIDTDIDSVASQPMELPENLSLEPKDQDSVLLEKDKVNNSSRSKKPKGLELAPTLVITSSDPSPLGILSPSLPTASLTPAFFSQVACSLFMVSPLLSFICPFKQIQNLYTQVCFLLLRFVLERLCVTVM
# In short: as §1
# ETV2 = target: T10, ETV2 (Homo sapiens, UniProt O00321 1-342); conditions: protein: recombinant; tags: N-terminal GST; dsDNA, one strand shown
# T10 sequence: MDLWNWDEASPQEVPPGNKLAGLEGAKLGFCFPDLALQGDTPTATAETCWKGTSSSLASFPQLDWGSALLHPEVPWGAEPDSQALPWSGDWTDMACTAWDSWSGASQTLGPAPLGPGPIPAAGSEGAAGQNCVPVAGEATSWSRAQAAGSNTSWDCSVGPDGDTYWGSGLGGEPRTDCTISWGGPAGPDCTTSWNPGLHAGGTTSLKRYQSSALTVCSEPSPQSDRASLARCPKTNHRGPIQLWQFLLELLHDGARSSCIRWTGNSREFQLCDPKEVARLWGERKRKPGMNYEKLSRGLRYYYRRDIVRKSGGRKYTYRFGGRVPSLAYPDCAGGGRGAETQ
# In short: as §1
# ELF3 = target: T11, ELF3 (Homo sapiens, UniProt P78545 1-371); conditions: protein: recombinant; tags: N-terminal GST; dsDNA, one strand shown
# T11 sequence: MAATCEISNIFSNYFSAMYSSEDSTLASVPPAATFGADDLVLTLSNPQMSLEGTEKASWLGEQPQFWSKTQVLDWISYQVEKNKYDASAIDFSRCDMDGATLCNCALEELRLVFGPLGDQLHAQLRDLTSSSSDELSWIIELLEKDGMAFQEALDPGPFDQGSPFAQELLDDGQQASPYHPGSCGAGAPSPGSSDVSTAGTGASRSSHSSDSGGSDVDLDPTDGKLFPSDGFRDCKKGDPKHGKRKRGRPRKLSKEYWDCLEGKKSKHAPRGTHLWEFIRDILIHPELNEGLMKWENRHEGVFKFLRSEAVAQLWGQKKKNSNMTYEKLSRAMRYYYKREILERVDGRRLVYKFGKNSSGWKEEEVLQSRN
# In short: as §1
# CRX = CRX (Homo sapiens, UniProt O43186 1-299); conditions: protein: recombinant; tags: N-terminal GST; dsDNA, one strand shown
# In short: as §1
# ETV1 = ETV1 (Homo sapiens, UniProt P50549 1-477); conditions: protein: recombinant; tags: N-terminal GST; dsDNA, one strand shown
# In short: as §1
# Chain of ELF1 (P32519 whole entry): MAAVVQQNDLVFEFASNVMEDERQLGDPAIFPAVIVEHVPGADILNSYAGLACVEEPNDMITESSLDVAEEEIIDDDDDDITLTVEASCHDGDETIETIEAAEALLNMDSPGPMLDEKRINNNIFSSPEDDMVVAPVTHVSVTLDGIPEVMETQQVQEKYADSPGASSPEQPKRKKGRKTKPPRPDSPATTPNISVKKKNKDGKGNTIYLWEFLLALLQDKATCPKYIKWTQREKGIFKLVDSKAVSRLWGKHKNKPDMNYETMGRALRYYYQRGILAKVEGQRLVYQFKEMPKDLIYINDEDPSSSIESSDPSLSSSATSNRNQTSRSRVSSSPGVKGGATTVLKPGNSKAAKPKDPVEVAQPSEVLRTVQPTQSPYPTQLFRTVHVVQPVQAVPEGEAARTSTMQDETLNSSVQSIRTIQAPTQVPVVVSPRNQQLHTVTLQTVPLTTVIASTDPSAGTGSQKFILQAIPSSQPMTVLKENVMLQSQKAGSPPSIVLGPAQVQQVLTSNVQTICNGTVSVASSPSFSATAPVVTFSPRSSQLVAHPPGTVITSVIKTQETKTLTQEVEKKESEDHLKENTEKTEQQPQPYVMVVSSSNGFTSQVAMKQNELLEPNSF
# Chain of HSF1 (Q00613 whole entry): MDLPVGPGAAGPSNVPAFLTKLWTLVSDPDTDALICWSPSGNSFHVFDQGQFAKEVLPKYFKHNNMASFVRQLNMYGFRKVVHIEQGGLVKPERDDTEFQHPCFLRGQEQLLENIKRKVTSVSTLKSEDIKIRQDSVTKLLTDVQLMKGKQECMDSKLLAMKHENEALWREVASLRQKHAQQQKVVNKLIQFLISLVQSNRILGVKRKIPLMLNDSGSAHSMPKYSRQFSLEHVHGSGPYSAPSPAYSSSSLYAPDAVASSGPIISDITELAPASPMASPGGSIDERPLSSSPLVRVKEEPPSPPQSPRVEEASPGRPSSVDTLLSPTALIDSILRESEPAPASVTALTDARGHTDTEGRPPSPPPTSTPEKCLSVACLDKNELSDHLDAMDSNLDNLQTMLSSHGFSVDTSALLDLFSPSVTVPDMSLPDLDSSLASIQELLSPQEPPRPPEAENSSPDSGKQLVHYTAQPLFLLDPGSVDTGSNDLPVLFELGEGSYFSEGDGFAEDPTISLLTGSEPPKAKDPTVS
# Chain of CRX (O43186 whole entry): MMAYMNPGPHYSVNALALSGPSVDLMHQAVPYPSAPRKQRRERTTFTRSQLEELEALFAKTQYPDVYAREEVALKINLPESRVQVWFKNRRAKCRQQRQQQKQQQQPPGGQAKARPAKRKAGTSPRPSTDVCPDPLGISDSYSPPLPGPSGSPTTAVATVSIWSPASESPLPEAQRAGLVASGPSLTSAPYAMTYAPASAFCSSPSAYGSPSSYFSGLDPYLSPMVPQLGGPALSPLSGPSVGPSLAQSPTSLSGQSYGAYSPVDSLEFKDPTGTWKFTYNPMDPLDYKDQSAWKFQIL
# Chain of SPIB (Q01892 whole entry): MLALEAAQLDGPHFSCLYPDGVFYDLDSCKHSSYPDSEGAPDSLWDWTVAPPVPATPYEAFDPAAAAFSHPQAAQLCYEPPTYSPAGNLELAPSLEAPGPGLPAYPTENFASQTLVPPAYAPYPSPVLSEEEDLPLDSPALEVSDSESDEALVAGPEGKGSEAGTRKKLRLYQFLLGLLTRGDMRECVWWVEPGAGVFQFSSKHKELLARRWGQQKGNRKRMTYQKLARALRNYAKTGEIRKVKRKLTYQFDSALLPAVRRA
# Chain of ELF4 (Q99607 whole entry): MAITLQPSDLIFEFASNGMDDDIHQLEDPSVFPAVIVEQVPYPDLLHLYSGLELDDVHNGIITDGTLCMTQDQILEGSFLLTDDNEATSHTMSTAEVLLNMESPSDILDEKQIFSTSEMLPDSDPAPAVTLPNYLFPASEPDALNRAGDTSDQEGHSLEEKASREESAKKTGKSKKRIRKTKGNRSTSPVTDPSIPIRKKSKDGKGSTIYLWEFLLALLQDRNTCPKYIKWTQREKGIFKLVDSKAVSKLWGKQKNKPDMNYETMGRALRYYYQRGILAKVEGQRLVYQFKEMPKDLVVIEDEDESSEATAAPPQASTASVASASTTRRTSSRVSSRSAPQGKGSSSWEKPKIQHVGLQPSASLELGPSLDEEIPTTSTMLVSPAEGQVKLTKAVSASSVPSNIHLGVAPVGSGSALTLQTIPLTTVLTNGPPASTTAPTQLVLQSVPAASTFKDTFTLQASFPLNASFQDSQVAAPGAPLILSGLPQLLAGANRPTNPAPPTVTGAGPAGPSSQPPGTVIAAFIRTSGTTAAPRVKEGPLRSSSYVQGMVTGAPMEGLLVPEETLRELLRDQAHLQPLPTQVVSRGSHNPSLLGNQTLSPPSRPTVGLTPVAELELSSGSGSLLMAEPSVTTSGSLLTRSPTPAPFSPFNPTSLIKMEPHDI
# Chain of ETV5 (P41161 whole entry): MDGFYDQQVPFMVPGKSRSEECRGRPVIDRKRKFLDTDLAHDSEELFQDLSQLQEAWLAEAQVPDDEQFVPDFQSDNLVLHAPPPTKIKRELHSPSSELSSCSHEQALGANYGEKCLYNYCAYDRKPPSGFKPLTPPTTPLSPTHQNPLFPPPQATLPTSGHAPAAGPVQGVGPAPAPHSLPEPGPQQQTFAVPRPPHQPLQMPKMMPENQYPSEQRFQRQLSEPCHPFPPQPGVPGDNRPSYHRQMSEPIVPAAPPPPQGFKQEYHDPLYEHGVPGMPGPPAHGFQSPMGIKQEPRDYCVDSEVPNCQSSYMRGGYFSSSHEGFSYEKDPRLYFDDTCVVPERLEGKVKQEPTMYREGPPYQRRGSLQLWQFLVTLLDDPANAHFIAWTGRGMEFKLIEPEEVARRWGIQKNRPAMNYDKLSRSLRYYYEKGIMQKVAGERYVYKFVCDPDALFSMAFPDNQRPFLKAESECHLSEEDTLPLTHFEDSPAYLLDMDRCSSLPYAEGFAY
# Chain of ETV1 (P50549 whole entry): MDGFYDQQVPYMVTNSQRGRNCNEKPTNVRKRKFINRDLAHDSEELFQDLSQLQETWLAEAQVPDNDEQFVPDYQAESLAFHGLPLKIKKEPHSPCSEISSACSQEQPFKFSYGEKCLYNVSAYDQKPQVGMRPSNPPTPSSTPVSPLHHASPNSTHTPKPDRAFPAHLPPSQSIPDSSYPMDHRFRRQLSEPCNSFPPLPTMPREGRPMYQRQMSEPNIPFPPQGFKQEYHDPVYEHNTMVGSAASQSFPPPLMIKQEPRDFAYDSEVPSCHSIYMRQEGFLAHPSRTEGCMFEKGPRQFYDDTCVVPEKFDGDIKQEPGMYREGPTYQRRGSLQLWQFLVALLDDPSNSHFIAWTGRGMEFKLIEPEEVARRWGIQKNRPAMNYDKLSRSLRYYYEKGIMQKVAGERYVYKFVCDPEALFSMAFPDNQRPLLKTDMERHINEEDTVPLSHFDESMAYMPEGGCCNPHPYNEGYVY
sequence,measurement,setting,value
ACATTA,binding signal,FLI1,"1.17 fold enrichment (6-mer frequency, TF over GST control)"
same,binding signal,ELK1,"1.16 fold enrichment (6-mer frequency, TF over GST control)"
same,binding signal,GABPA,"1.17 fold enrichment (6-mer frequency, TF over GST control)"
same,binding signal,ERG,"1.08 fold enrichment (6-mer frequency, TF over GST control)"
same,binding signal,ELF1,"1.19 fold enrichment (6-mer frequency, TF over GST control)"
same,binding signal,EHF,"1.17 fold enrichment (6-mer frequency, TF over GST control)"
same,binding signal,SPI1,"1.06 fold enrichment (6-mer frequency, TF over GST control)"
same,binding signal,SPIB,"1.2 fold enrichment (6-mer frequency, TF over GST control)"
same,binding signal,ELK3,"1.08 fold enrichment (6-mer frequency, TF over GST control)"
same,binding signal,FEV,"1.16 fold enrichment (6-mer frequency, TF over GST control)"
same,binding signal,ETV5,"1.12 fold enrichment (6-mer frequency, TF over GST control)"
same,binding signal,HSF1,"1.2 fold enrichment (6-mer frequency, TF over GST control)"
same,binding signal,SPIC,"1.23 fold enrichment (6-mer frequency, TF over GST control)"
same,binding signal,ELF4,"1.2 fold enrichment (6-mer frequency, TF over GST control)"
same,binding signal,ELK4,"1.18 fold enrichment (6-mer frequency, TF over GST control)"
same,binding signal,ETV2,"1.25 fold enrichment (6-mer frequency, TF over GST control)"
same,binding signal,ELF3,"1.14 fold enrichment (6-mer frequency, TF over GST control)"
same,binding signal,CRX,"1.38 fold enrichment (6-mer frequency, TF over GST control)"
same,binding signal,ETV1,"1.29 fold enrichment (6-mer frequency, TF over GST control)"
